Assay outcomes: PubChem, National Center for Advancing Translational Sciences (NCATS)
EPAC1 antagonist: EPAC1 (human) antagonism; EPAC1 GEF assay, Rap1b-BODIPY-GDP exchange fluorescence; actives 0.14% (n = 360,000); Potency, µM (series often up to 115 µM), most hits filed as inhibitors; O95398; note: nearly all actives have a fitted effect of over 50% in size
EPAC1 ag: activates human EPAC1 exchange factor | actives 0.073% (n = 360,000) | AID 720707 | EPAC1 agonist qHTS, biochemical assay; response scale: 100% = response to 6.5 mM cAMP | Potency, µM (highest dose often 154 µM), most hits filed as activators; note: nearly all actives have a fitted effect of over 60% in size
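Fluorescent GDP-exchange assay: 100 nM EPAC1 with 250 nM Rap1B preloaded with BODIPY-GDP and 50 uM GDP; compounds tested as concentration series, 5 min at room temperature, then read every 5 min for 30 min (ex 480/em 540 nm); normalized to 6.5 mM cAMP.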
EPAC2 antag: EPAC2 (human) antagonism; actives 0.18% (n = 360,000); Q8WZA2; Potency, µM (doses to about 114 µM), hits mostly inhibitors; EPAC2 GEF exchange of Rap1B-BODIPY-GDP, fluorescence; note: nearly all actives have a fitted effect of over 45% in size
USP1 inh: blocks the human USP1/UAF1 deubiquitinase complex. O94782. Potency, µM (doses to about 57.1 µM), usual class: inhibitors. recombinant USP1/UAF1, Ub-Rhodamine cleavage fluorescence. actives 0.23% (n = 390,000); note: nearly all actives have a fitted effect of over 60% in size
Target sequence (O94782 whole entry, looked up): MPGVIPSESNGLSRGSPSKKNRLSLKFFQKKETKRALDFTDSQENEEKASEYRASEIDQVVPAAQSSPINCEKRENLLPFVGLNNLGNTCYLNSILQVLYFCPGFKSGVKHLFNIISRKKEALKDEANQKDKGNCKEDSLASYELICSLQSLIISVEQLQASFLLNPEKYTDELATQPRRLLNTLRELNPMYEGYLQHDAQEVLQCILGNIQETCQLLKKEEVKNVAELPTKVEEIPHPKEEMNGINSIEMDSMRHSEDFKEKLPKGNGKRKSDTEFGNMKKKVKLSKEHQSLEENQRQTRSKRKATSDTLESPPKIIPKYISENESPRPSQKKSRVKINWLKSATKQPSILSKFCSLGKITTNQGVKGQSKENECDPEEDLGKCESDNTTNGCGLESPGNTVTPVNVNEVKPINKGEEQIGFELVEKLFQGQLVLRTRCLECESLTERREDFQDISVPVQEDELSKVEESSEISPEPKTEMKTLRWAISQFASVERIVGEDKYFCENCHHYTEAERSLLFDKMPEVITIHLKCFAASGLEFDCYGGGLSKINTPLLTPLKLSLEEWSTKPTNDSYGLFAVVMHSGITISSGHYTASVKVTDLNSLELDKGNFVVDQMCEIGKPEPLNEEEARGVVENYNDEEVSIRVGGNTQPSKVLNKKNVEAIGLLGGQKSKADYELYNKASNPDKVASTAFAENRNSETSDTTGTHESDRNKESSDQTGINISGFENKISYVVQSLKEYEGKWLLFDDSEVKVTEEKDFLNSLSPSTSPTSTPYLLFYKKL
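USP1/UAF1 complex (1 nM) preincubated 15 min at room temperature with compound, then Ub-Rho substrate (150 nM final) added. Kinetic fluorescence at 480/540 nm over 6 reads at 60 s intervals; 50 mM HEPES pH 7.8, 0.5 mM EDTA, 0.1 mg/ml BSA, 1 mM TCEP, 0.01% Tween-20.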
EPAC2 agonist: agonists of human EPAC2 (RAPGEF4). Q8WZA2. EPAC2 activation, biochemical qHTS; response scale: 100% = 6.5 mM cAMP response. Potency, µM (top dose mostly 154 µM), usual class: activators. actives 0.079% (n = 360,000). AID 720711; note: nearly all actives have a fitted effect of over 50% in size
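Nucleotide exchange monitored as fluorescence drop when BODIPY-GDP leaves Rap1B. Reaction: 100 nM EPAC2, 250 nM RAP1B-BODIPY-GDP, 50 uM GDP, room temperature, kinetic read over 30 min. Activity expressed relative to 6.5 mM cAMP.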
Each line names hits and unclear results; the compound was inactive in the other large screens. Hits are enriched below; roughly 0.49% of the tested compounds scored in any of these assays. Calls come from the whole dose curve; as a rule, active = well fitted curve in the direction sought with a large enough effect; inconclusive = small, poorly fitted or top-dose-only effect, or another doubt; inactive = no such curve, though single readings can be large; an effect the other way counts as inactive or inconclusive.

Cc1cc(C)c(NC(=O)c2cc(C)nc3c2c(C)nn3-c2cccc(F)c2)c(C)c1	none (no result: EPAC1 antagonist, EPAC1 ag, EPAC2 antag, EPAC2 agonist)
CC(=Cc1ccccc1)C=C1SC(=S)N(CCCC(=O)Nc2ccc(C(=O)O)cc2)C1=O	EPAC1 antagonist inconclusive, EPAC1 ag inconclusive (no result: USP1 inh)
Cc1nc2ccccc2n2c(O)c(CC(=O)O)cc12	EPAC1 ag inconclusive, USP1 inh inconclusive, EPAC2 agonist 112µM
O=C1S/C(=C\c2ccc(N3CCOCC3)o2)C(=O)N1c1ccccc1	USP1 inh 28µM, EPAC2 agonist 89µM
CCn1c(=O)c2sccc2n2c(CCC(=O)NCc3ccc(Cl)cc3)nnc12	none (no result: EPAC1 antagonist, EPAC1 ag, EPAC2 antag, EPAC2 agonist)
COc1ccc(C(C(=O)NCc2ccccc2)N(C(=O)Cn2nnc3ccccc32)c2ccc(OC)cc2)cc1 (stereo not drawn)	none (no result: EPAC1 antagonist, EPAC1 ag, EPAC2 antag, EPAC2 agonist)
COc1ccc(-c2cc(-c3ccc(C)cc3)nc3c2COc2ccccc2-3)cc1	none (no result: EPAC1 antagonist, EPAC1 ag, EPAC2 antag, EPAC2 agonist)
O=C1/C(=C/c2cccs2)SC(=S)N1NS(=O)(=O)c1ccccc1	EPAC2 antag inconclusive
O=C1CCN2C=Nc3cccc4ccc1c2c34	EPAC1 ag 63µM, USP1 inh 28µM, EPAC2 agonist 89µM
COc1ccc(-c2nc(CSCC(=O)N3CCN(c4ccc(F)cc4)CC3)c(C)o2)cc1	none (no result: EPAC1 antagonist, EPAC1 ag, EPAC2 antag, EPAC2 agonist)
CC1(C)CC(=O)C2=C(C1)c1c(ccc3ccccc13)NC2c1cc([N+](=O)[O-])cc([N+](=O)[O-])c1O (stereo not drawn)	EPAC1 antagonist 32µM, EPAC2 antag 79µM, USP1 inh inconclusive
COc1ccc(NC(=O)CSc2nc(-c3ccccc3)nc3c2Cc2c(CO)cnc(C)c2O3)cc1Cl	none (no result: EPAC1 antagonist, EPAC1 ag, EPAC2 antag, EPAC2 agonist)
COc1cc(/C=C2\SC(=O)N(c3ccccc3Cl)C2=O)cc([N+](=O)[O-])c1O	EPAC1 antagonist 79µM, EPAC2 antag inconclusive
O=C(O)c1cccc(S(=O)(=O)Nc2ccccc2-c2ccccc2)c1	none
O=c1oc2c3c4c(cc2c(C(F)(F)F)c1CCN1CCOCC1)CCCN4CCC3	EPAC1 ag inconclusive, USP1 inh 6.3µM, EPAC2 agonist 112µM
CCOC(=O)c1[nH]c(C)c(C(=O)NC(C)(C)C)c1C	EPAC2 agonist 6.3µM
Cc1cccc(C)c1Nc1nn2c(=O)c3cc4c(cc3nc2s1)OCO4	none (no result: EPAC1 antagonist, EPAC1 ag, EPAC2 antag, EPAC2 agonist)
O=C1c2cccnc2-c2ncccc21	none
O=C1CC(c2ccccc2)Oc2cc(O)cc(O)c21 (stereo not drawn)	none
O=C(O)c1ccccc1C1=Nc2ccc(O)cc2Oc2cc(O)ccc21	EPAC1 ag 100µM, USP1 inh 28µM, EPAC2 agonist inconclusive
Cn1c(Cc2cccs2)nnc1SCc1nc2ccccc2[nH]1	EPAC2 agonist 10µM
O=C1S/C(=C\c2ccc(N3CCOCC3)o2)C(=O)N1Cc1c(F)cccc1Cl	USP1 inh 4µM
CC(C)CC1C(=O)N(Cc2cn(CCC3OCCCO3)nn2)CCS(=O)(=O)N1Cc1ccc(-c2ccc(F)cc2)cc1 (stereo not drawn)	EPAC2 antag 22µM
NC(=S)N/N=C/c1ccccc1O	none
CC(C)(C)C(=O)/C=c1\s/c(=C\c2ccc(-c3ccc([N+](=O)[O-])cc3)o2)c(=O)n1CC(=O)NC(N)=O	USP1 inh 7.9µM
CCCOc1cccc(C2c3c(oc4ccc(F)cc4c3=O)C(=O)N2Cc2ccc3c(c2)OCO3)c1 (stereo not drawn)	none (no result: EPAC1 antagonist, EPAC1 ag, EPAC2 antag, EPAC2 agonist)
Nc1ccccc1S(=O)(=O)c1ccccc1N	none
CC(CCC(C)C(C)(C)C)[C@@H]1CC[C@H]2C3C[C@H](OS(O)(=S)=S)[C@H]4C[C@H](OS(O)(=S)=S)[C@@H](OS(O)(=S)=S)C[C@]4(C)[C@H]3CC[C@]12C (stereo partly drawn) (tested in a mixture with another compound)	EPAC1 antagonist 16µM, EPAC2 antag 20µM, USP1 inh 18µM
CN1CCN(CCCN2c3ccccc3Sc3ccc(Cl)cc32)CC1	EPAC2 antag 13µM
O=C(NCCCN1CCN(c2cccc(Cl)c2)CC1)Nc1ccccc1C(F)(F)F	none (no result: EPAC1 antagonist, EPAC1 ag, EPAC2 antag, EPAC2 agonist)
COc1ccc(NC(=O)N(C)C[C@H]2Oc3ccc(NC(=O)CCC(F)(F)F)cc3C(=O)N([C@H](C)CO)C[C@@H]2C)cc1	none
CCOc1cccc(CNc2ccc(O)cc2)c1OCc1ccc(Cl)cc1	EPAC1 antagonist 25µM, EPAC2 antag 35µM, USP1 inh 25µM
O=C(O)C(Cc1c[nH]c2ccccc12)NS(=O)(=O)c1cccc(Cl)c1Cl (stereo not drawn)	EPAC2 antag 45µM
Cc1ccc(/C=C2\Oc3cc(OCC(=O)NN)ccc3C2=O)o1	none
COc1cc(CCc2ccccc2)c(C(=O)O)c(O)c1C/C=C(/C)CCC=C(C)C	EPAC1 antagonist 50µM, EPAC2 antag inconclusive, USP1 inh inconclusive
Cc1cccc(NC(=O)Cn2c(O)c(N=NC(=O)c3ccccc3O)c3ccccc32)c1	EPAC1 antagonist 56µM
Cc1ccccc1OCCCCn1c(-c2ccc(Cl)cc2)nc2ccccc2c1=O	none (no result: EPAC1 antagonist, EPAC1 ag, EPAC2 antag, EPAC2 agonist)
